± gives the standard deviation of the averaged measurements. The full ranking holds about 33,000 sequences; the median of “E-score (dimensionless, -0.5 to 0.5)” is about -0.046, and the highest 2% start at about 0.36. The full list was thinned out, with the highest values kept by preference.
Tested on: T1, SpTbr T-box DNA-binding domain (GST fusion)
T1 sequence: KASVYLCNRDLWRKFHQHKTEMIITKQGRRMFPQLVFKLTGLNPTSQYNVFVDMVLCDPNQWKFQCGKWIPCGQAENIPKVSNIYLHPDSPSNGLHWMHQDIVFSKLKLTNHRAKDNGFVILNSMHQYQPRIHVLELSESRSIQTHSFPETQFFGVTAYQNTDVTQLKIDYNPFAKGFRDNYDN
Test: PBM E-score of 8-mer (E-score (dimensionless, -0.5 to 0.5)); Tbr is Tbrain of the sea star Patiria miniata (Pm) or the sea urchin Strongylocentrotus purpuratus (Sp); higher = stronger binding preference
Conditions: the construct has about 5 more residues each side
Description: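 Universal protein-binding microarray (Agilent AMADID 016060, 60-bp probes with a 35-bp variable region) incubated with 200 nM GST-fused Strongylocentrotus purpuratus Tbr T-box DNA-binding domain (residues 362-554) in PBS pH 7.5. Scored for every ungapped 8-mer (given with its reverse complement) as E-score (range -0.5 to 0.5; >0.45 counts as bound) and Z-score of median probe intensity. Two replicate arrays (datasets 1 and 2).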
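Note: protein at 200 nM in PBS on universal double-stranded arrays.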

Row | Sequence | PBM E-score of 8-mer
1 | CACCTCCA | 0.3876 ± 0.00048
2 | GATAACAC | 0.414 ± 0.022
3 | GAGTGTCA | 0.4478 ± 0.0016
4 | AGTGAGGA | 0.246 ± 0.028
5 | AATTCGCA | 0.321 ± 0.023
6 | AACACTGA | 0.0941 ± 0.085
7 | CGTTTCCA | 0.0866 ± 0.0024
8 | ACTCTTTG | 0.221 ± 0.066
9 | CCTCACCA | 0.197 ± 0.025
10 | CGCGAACA | 0.36 ± 0.019
11 | AGGTGCCA | 0.46212 ± 0.00034
12 | ATCCCAGA | -0.0492 ± 0.043
13 | TCACCTCA | 0.387 ± 0.0086
14 | CGTGCGCA | 0.155 ± 0.0026
15 | CGTGTAAA | 0.296 ± 0.027
16 | ATAGCCCA | -0.13 ± 0.078
17 | CATGAAGC | -0.112 ± 0.013
18 | ATGTCACC | 0.323 ± 0.0098
19 | ACACACAA | 0.148 ± 0.02
20 | CATGAAAC | -0.146 ± 0.031
21 | AGGAGGTG | 0.391 ± 0.03
22 | ATGGTCCG | -0.11 ± 0.029
23 | ATCTGCCG | -0.21 ± 0.071
24 | AACTAGGC | -0.0665 ± 0.022
25 | GATGTGAC | 0.273 ± 0.019

Row | Sequence | PBM E-score of 8-mer
26 | ACTTTCGC | 0.328 ± 0.038
27 | CGTTGGGA | -0.121 ± 0.024
28 | AGCAGAGA | -0.259 ± 0.039
29 | CCGCCTCG | -0.0478 ± 0.058
30 | CCAAGTAA | -0.21 ± 0.095
31 | GTATGCAC | 0.0616 ± 0.043
32 | GCACCTTA | 0.404 ± 0.026
33 | TCAATCGA | -0.0374 ± 0.037
34 | CGTGAACA | 0.3774 ± 0.003
35 | AACACATA | 0.345 ± 0.029
36 | CAGATGCG | -0.139 ± 0.019
37 | ACGTCCTA | -0.17 ± 0.032
38 | ACACCTAA | 0.4637 ± 0.0015
39 | AACCACTG | -0.317 ± 0.011
40 | CTCACCGA | 0.0544 ± 0.017
41 | AGGTGCCC | 0.00863 ± 0.0099
42 | CCCAACGG | -0.055 ± 0.1
43 | ATCACATA | 0.251 ± 0.055
44 | CGCGCCTA | 0.356 ± 0.037
45 | AGCTAACT | -0.27 ± 0.067
46 | AGGTCTTA | -0.0667 ± 0.12
47 | AGCACTGA | 0.0628 ± 0.0091
48 | GCGCTTAC | 0.216 ± 0.054
49 | GCACGCGC | 0.216 ± 0.095
50 | ATCACACA | 0.425 ± 0.017

Row | Sequence | PBM E-score of 8-mer
51 | ATAAGAGC | -0.19 ± 0.022
52 | ATCGCGAA | 0.367 ± 0.032
53 | CGCGACAA | 0.309 ± 0.0049
54 | AAACTACA | 0.014 ± 0.14
55 | GATCGCAC | 0.442 ± 0.0075
56 | AGTTGTTA | 0.369 ± 0.04
57 | AGCGTTAA | 0.36 ± 0.025
58 | AGGGACGA | 0.053 ± 0.072
59 | ATAATCTC | -0.0752 ± 0.092
60 | ATAGTGTG | 0.388 ± 0.026
61 | AGGTGGGC | -0.0803 ± 0.021
62 | AACAATGC | -0.018 ± 0.0069
63 | ATCACTTA | 0.0863 ± 0.053
64 | AGGGTGAG | 0.216 ± 0.048
65 | AGATCACA | 0.342 ± 0.02
66 | CGTTCAAG | -0.167 ± 0.0076
67 | GAACAGTA | 0.00048 ± 0.058
68 | CGATGCAG | -0.164 ± 0.022
69 | ATGGCACC | 0.3573 ± 0.0028
70 | CTTCGCAA | 0.341 ± 0.029
71 | CATATCGA | -0.154 ± 0.056
72 | ACGTGGGA | 0.203 ± 0.026
73 | GCTTGTCA | 0.12044 ± 2.8e-05
74 | CCGACACG | 0.253 ± 0.034
75 | AGCTGTCC | 0.00624 ± 0.016

Row | Sequence | PBM E-score of 8-mer
76 | TGTGCTAA | 0.26 ± 0.011
77 | AACCTGTC | 0.248 ± 0.011
78 | CAGGTGAA | 0.199 ± 0.031
79 | CCTCAAGA | -0.0881 ± 0.046
80 | AGGTGGCA | 0.432 ± 0.015
81 | AGCAGATA | -0.195 ± 0.043
82 | GGATGACC | 0.103 ± 0.0083
83 | CAGTGACG | 0.0986 ± 0.12
84 | CGATGGAG | -0.131 ± 0.032
85 | CCTGTGAC | 0.263 ± 0.011
86 | CACACAGG | 0.244 ± 0.0081
87 | CTTACGCC | 0.177 ± 0.0022
88 | AGCACCTA | 0.409 ± 0.0069
89 | CTGGGGAA | 0.00742 ± 0.052
90 | AACTCACA | 0.2436 ± 0.00066
91 | CGCGCCTC | 0.365 ± 0.039
92 | AAGGTGTA | 0.394 ± 0.023
93 | ACGCAAGA | -0.0517 ± 0.024
94 | GCAACACA | 0.267 ± 0.014
95 | GAGCAAGA | -0.187 ± 0.011
96 | TAAAGCTA | -0.171 ± 0.036
97 | GCCAGCGA | 0.164 ± 0.098
98 | AGTCAAAA | -0.181 ± 0.0086
99 | CGCGTCAA | 0.313 ± 0.006
100 | GTTCACGA | 0.275 ± 0.0011

Row | Sequence | PBM E-score of 8-mer
101 | AGTACCGG | -0.341 ± 0.03
102 | GCAAAAAA | -0.111 ± 0.022
103 | AGTCTCTC | -0.105 ± 0.029
104 | CTTTCACC | 0.0179 ± 0.03
105 | ACTCTTAG | -0.106 ± 0.0089
106 | CTTACGCA | 0.0993 ± 0.0077
107 | AACAGGTA | 0.0912 ± 0.072
108 | GTCACCCA | 0.203 ± 0.0083
109 | GAACTCGA | 0.194 ± 0.051
110 | GGTCGCAA | 0.208 ± 0.029
111 | AGTGGGGG | -0.0909 ± 0.05
112 | CTAGGTGA | 0.356 ± 0.026
113 | ATGTCAGA | -0.15 ± 0.011
114 | AACCTACC | -0.182 ± 0.056
115 | AAGTGCCA | 0.4045 ± 0.0038
116 | AGGTGACC | 0.151 ± 0.0043
117 | CGGCGTCA | 0.223 ± 0.02
118 | CGATCCGA | -0.0614 ± 0.036
119 | ATAGGTGC | 0.412 ± 0.012
120 | GCTTATCC | 0.125 ± 0.027
121 | AGGTGGGG | 0.238 ± 0.056
122 | ATGGACAA | 0.101 ± 0.003
123 | GTCTCAGA | -0.0914 ± 0.014
124 | ATTTCGCC | -0.0532 ± 0.044
125 | GTTCACTA | -0.0482 ± 0.02

Row | Sequence | PBM E-score of 8-mer
126 | AATTCAGC | -0.016 ± 0.024
127 | AGACCTAT | -0.142 ± 0.047
128 | CGTGAACC | 0.353 ± 0.018
129 | AGCTGTCG | 0.263 ± 0.013
130 | GTGCGAGA | 0.42 ± 0.0079
131 | ATCGACAC | 0.389 ± 0.013
132 | AGCCACAA | 0.0237 ± 0.048
133 | AGTGTGGG | 0.399 ± 0.018
134 | ACGATCAC | 0.119 ± 0.031
135 | AACCTCCC | -0.0867 ± 0.0052
136 | TGCGAGAA | 0.36401 ± 0.00027
137 | ATAGATCG | 0.0137 ± 0.011
138 | ATAGGTGA | 0.284 ± 0.032
139 | CGAGGTAC | -0.11 ± 0.026
140 | GGTGACTA | 0.196 ± 0.039
141 | ATCCAGCC | -0.0901 ± 0.0022
142 | CCGCTCTC | -0.00942 ± 0.013
143 | AGTTAACG | 0.127 ± 0.006
144 | GACACTTA | 0.393 ± 0.0065
145 | GCCAGGCC | -0.217 ± 0.036
146 | GCAACACC | 0.439 ± 0.0069
147 | ACGCACCA | 0.0513 ± 0.0069
148 | GTGCGACA | 0.398 ± 0.012
149 | GTGAGAAC | 0.4469 ± 0.0042
150 | ATCCACAG | -0.0171 ± 0.029

Row | Sequence | PBM E-score of 8-mer
151 | CCGGATCG | -0.114 ± 0.033
152 | AACCACCC | -0.022 ± 0.044
153 | ATCGACAA | 0.213 ± 0.0072
154 | CACACCGG | 0.175 ± 0.059
155 | CGATGTCA | 0.1339 ± 0.00055
156 | AACAATTA | 0.0621 ± 0.089
157 | CTCTCAGA | -0.187 ± 0.0034
158 | GACCTCGC | 0.0532 ± 0.0042
159 | CCGGTGTC | 0.18 ± 0.047
160 | ACGTGTCC | 0.0769 ± 0.048
161 | GTCAACAC | 0.434 ± 0.0065
162 | AAGGATTA | -0.152 ± 0.047
163 | CCGTGAGA | 0.143 ± 0.015
164 | CTGCTAAC | 0.321 ± 0.029
165 | CAGTGTGG | 0.243 ± 0.043
166 | GACCTCAC | 0.137 ± 0.049
167 | TAAGGTAA | -0.107 ± 0.0024
168 | TCTGAGAA | -0.238 ± 0.12
169 | ACGTGTCG | 0.362 ± 0.015
170 | GCGCTAAA | 0.338 ± 0.014
171 | TCAGGCAA | -0.143 ± 0.02
172 | ATCGGCTG | 0.0647 ± 0.039
173 | ACACCCGA | 0.41 ± 0.0072
174 | TACCTCCA | -0.0368 ± 0.093

From the supplement of paper PMC4166925
